Source: PubChem BioAssay
Compounds with a hit are over-represented: about 0.97% of the library has one in this group of screens.
pAkt inh: Akt phosphorylation inhibition; Neuro2A IGF-stimulated pAkt S473 HTRF, 20 min; active compounds read low; activity change, % for hits at 50 µM; actives 0.32% (n = 360,000); AID 651550; in the data active means activity change below about -80%; inconclusive means mostly about -51% to -80%
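Single-point screen (50 µM final compound) in Neuro2A cells stimulated 20 min with 6 nM IGF at 37 deg C. After lysis, Ser473-phosphorylated Akt read by HTRF (ex 330 nm, em 615/665 nm) as the 665/615 ratio.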
CCT modulator: changes cytosolic chaperonin activity; purified chaperonin ATPase assay, HTRF ADP detection, 30 min; activity change, % (no concentration beside the values), hits read low; actives 0.3% (n = 360,000); AID 651819; in the data active means activity change below about -30%
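ATPase activity: ADP formed was measured by HTRF Transcreener (665/615 nm ratio) after 30 min at 37 deg C with 10 uM ATP. Compounds screened at one 76 uM concentration against 40 or 20 nM TRiC in Tris pH 7.4/KCl/MgCl2/DTT buffer.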
Epigenetic reg: regulators of epigenetic silencing causing reporter derepression in mouse cells. AID 1865. Potency, µM (highest dose often 53.9 µM), usual class: activators. murine LDR cells, GFP reporter derepression, 30 h. actives 0.2% (n = 280,000); further: nearly all actives have a fitted effect of over 60% in size
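In this reporter-derepression format, murine cells bearing a silenced integrated CMV-GFP locus incubate with test compound (30 h, 37 C), then are washed and imaged; fluorescent objects of 20–120 um count as induced cells.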
MmCpn inh: inhibitors of Methanococcus maripaludis chaperonin TRiC (MmCpn); purified Mm-Cpn ATPase, ADP Transcreener TR-FRET; Potency, µM (series often up to 76.9 µM), hits mostly inhibitors; actives 0.031% (n = 330,000); AID 504842; further: nearly all actives have a fitted effect of over 80% in size
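Eu-cryptate anti-ADP/ADP-d2 competition gives a ratio inversely related to ADP. Enzyme at 25 nM was pre-exposed to compound for 10 min, then given 10 uM ATP for 30 min, 37°C throughout.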
MBNL1-CUG inh: MBNL1-poly(CUG) RNA binding inhibition. actives 0.036% (n = 280,000). AID 2675. Potency, µM (highest dose often 57.5 µM), actives largely listed as inhibitors. TR-FRET MBNL1-His/biotin-(CUG)12 binding, 665/545 ratio. Q9NR56; active means well fitted inhibition curve with a large enough effect in the signal ratio, with a control signal flat, not every such curve was filed as active; inconclusive means small, poorly fitted or top-dose-only effect, or effect the other way, or a change in a side signal; inactive means no such curve, though single readings can be large or run the other way; the % refers to the signal ratio
Target sequence (Q9NR56 whole entry, looked up): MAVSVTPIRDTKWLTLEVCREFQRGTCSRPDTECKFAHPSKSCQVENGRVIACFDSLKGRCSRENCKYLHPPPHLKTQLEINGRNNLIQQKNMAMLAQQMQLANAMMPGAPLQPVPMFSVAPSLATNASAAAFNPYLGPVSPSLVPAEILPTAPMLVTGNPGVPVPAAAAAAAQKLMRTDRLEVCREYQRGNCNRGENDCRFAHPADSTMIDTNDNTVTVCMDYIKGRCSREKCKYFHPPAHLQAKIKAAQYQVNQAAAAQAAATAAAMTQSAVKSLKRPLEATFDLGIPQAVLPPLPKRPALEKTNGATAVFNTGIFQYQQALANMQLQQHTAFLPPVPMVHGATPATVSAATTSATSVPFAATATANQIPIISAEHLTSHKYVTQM
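Inhibition of protein-RNA binding appears as loss of TR-FRET between terbium anti-His antibody on MBNL1-His and streptavidin-XL665 on biotin-(CUG)12. Activity is normalized to buffer-only and uninhibited-complex controls.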
uPA generation: inhibitors of cell surface uPA generation; Potency, µM (doses to about 38.3 µM), actives largely listed as inhibitors; cell surface uPA generation assay, qHTS; actives 0.31% (n = 330,000); active means well fitted inhibition curve with a large enough effect; inconclusive means small, poorly fitted or top-dose-only effect; inactive means no such curve, though single readings can be large or run the other way; tested in mouse RAW 264.7 cells; further: nearly all actives have a fitted effect of over 55% in size
Hits are given with their value; - = inactive; ? = inconclusive; . = not tested or not shown; [ ] = dose if it differs, or a comment. Unless noted, the call rests on the fitted dose curve; in most records, active means well fitted curve in the direction sought with a large enough effect; inconclusive means small, poorly fitted or top-dose-only effect, or another doubt; inactive means no such curve, though single readings can be large; an effect the other way counts as inactive or inconclusive.

SMILES	pAkt inh	CCT modulator	Epigenetic reg	MmCpn inh	MBNL1-CUG inh	uPA generation
N#C/C(=C\c1c(Cl)cccc1Cl)c1nc2ccccc2[nH]1	-	-	-	-	-	-
COc1ccc(C2/C=C\CN(C(=O)NC(C)C)CC(=O)N2Cc2ccc(F)cc2)cc1 (stereo not given)	-	-	-	-	-	-
Cc1c(NC(=O)c2ccc(F)c(S(=O)(=O)N3CCOCC3)c2)c(=O)n(-c2ccccc2)n1C	-106%	-	-	-	-	-
CC(C)c1cc(NC(=O)CCl)on1	-	-	-	-	-	6.3µM
Cc1ccc(NC(=O)COc2ccc(/C=N/NC(=O)CSCc3ccccc3)cc2)cc1	-	-	-	-	-	.
Cn1nnnc1Sc1ncnc2scc(Br)c12	.	.	.	-	.	2.8µM
CC1Cc2cc(/C(O)=C3/C(=O)C(=O)N(Cc4cccnc4)C3c3cccc(O)c3)ccc2O1 (stereo not given)	.	-79	.	-	?	-
CC(C)=CCC/C(C)=C/CO/N=C1/[C@H]2O[C@@H]2[C@@H](O)[C@H]2[C@H]1CCn1c(=O)n(C)c(=O)n12	.	.	-[10.1 µM]	.	.	.
CCOc1ccc(C(=O)Nc2nnc(SCC(=O)NCC3CCCO3)s2)cc1 (stereo not given)	-	-	.	-	-	?
O=C(Nc1ccc(-c2cn3ccccc3n2)cc1)c1ccc(Cl)cc1	-	-	-	-	-	-
CC(=O)n1cc(C2CC(=O)OC3=C2CC(=O)C(C)(C)C3)c2ccccc21 (stereo not given)	-	-106	.	.	.	.
CS(=O)(=O)N(CC(=O)Nc1ccc2c(c1)OCO2)Cc1ccccc1	-	-	-	-	-	-
CCC1Oc2ccccc2N(CC(=O)NCc2ccccc2)C1=O (stereo not given)	.	.	-	.	.	.
CCOC(=O)c1[nH]c(C)c(CCC(=O)O)c1C	-	-	-	-	-	-
COc1ccccc1C(=O)N/C(=C\c1cn(C)c2ccccc12)C(=O)NCCCn1ccnc1	-	-	.	-	?	-
Cc1ccc(OC(=O)c2ccc3nc(C)sc3c2)cc1	-	-	-	-	-	-
COc1ccc(NCc2cc3ccc(OC)cc3n(CC(=O)Nc3ccc(C)c(C)c3)c2=O)cc1	.	.	-	.	.	.
CN(C)S(=O)(=O)c1ccc(C(=O)Nc2nnc(SCC(=O)NCC3CCCO3)s2)cc1 (stereo not given)	-	-	.	-	-	7.94µM
CN(c1ccccc1)S(=O)(=O)c1cccc(C(=O)OCC(=O)NCc2ccco2)c1	-	-	-	-	-	-
COCCN(C(=O)CSc1nc2ccc(C)cc2[nH]1)c1c(N)n(Cc2ccccc2)c(=O)[nH]c1=O	-	-39	-	-	-	-
CCCC(=O)Nc1ccc(S(=O)(=O)N2CCc3ccccc32)cc1	-	-	.	.	.	.
COC(=O)c1ccc(C2/C(=C(/O)c3ccc4c(c3)CC(C)O4)C(=O)C(=O)N2Cc2cccnc2)cc1 (stereo not given)	-	-	.	-	-	-
O=C(NNC(=O)C12CC3CC(CC(C3)C1)C2)c1ccccc1F	-	-45	.	-	-	-
CN(C)CCCN(C(=O)COc1ccc(Cl)cc1)c1nc2cc3c(cc2s1)OCO3	-	-35.1	.	-	-	-
CC1CCN(C(=O)CSc2nc(N)c3c4c(sc3n2)CN(C)CC4)CC1	-	-	-	-	-	-
SMILES	pAkt inh	CCT modulator	Epigenetic reg	MmCpn inh	MBNL1-CUG inh	uPA generation
O=C1[C@H]2[C@H](ON3CCCC[C@H]23)C(=O)N1c1ccc(Cl)cc1	-	-	-	-	-	-
CC(C)C1N=C(c2ccc3c(c2)OCO3)CC(c2ccccc2O)N1 (stereo not given)	-	-	?	-	-	10µM
COc1ccc(C2C(C(=O)Nc3cccc(C)n3)c3ccccc3C(=O)N2C)cc1 (stereo not given)	-110%	-	-	-	-	-
CCCc1cc(=O)oc2c3c(cc(OCC(=O)N[C@@H](C)C(=O)O)c12)OC(C)(C)CC3	-	-	.	-	-	-
Cc1nc2ccc(NC(=O)c3ccc(N4C(=O)CCC4=O)cc3)cc2s1	-	-	-	-	-	-
CCOCCCNC(=O)/C(C#N)=C/c1ccc([N+](=O)[O-])o1	-	-	4µM	-	?	-
CCN(Cc1cc2cc(C)ccc2[nH]c1=O)C(=O)c1cccc([N+](=O)[O-])c1	-	-	-	-	-	-
Cc1ccc(NC(=O)COc2ccc(/C=C3/SC(=Nc4ccccc4)N(Cc4cccnc4)C3=O)cc2)cc1	-106%	-	-	-	-	-
Cc1ccccc1CNC(=O)c1sc2ncnc(N(C)C3CCCCC3)c2c1C	.	.	-	.	.	.
COC(=O)c1c(-c2ccc(OC)cc2)sc2cc3c(cc12)OCO3	-	-	.	50µM	.	-
Cc1sc(NC(=O)CSc2nnc(-c3ccc(F)cc3)o2)c(C#N)c1C	-108%	-50	-	-	-	-
CCCN1C(=O)S/C(=C\c2ccc(N3CCOCC3)o2)C1=O	-	-	11.2µM	-	-	-
CCN(C(=O)Cn1cnc2onc(-c3ccc(F)cc3)c2c1=O)c1cc(C)ccc1C	.	.	-	.	.	.
NC1(C#Cc2ccc3c(=O)c4ccccc4sc3c2)CCCCC1	-	-	.	-	.	-
Cc1ccccc1N1CCN(C(=O)c2ccccc2NC(=O)c2ccccc2C(=O)O)CC1	-	-66	-	-	-	-
CCn1cc(/C=N\NC(=O)Cc2ccc([N+](=O)[O-])cc2)c(C)n1	-	-39	-	-	?	-
Cc1ccc(Sc2ccc(NC(=O)CCl)cc2)cc1C	-	-	-	-	-	13µM
O=C(Nc1ccc(S(=O)(=O)NC2=NCCCCC2)cc1)c1ccc([N+](=O)[O-])s1	-	-	.	-	.	10µM
CCOc1c(C)cc2[nH]c(CCC(=O)O)nc2c1C	-112%	-	-	-	-	-
CCOC(=O)COc1cccc2c(=O)n(CC(=O)NCc3ccc(F)cc3)ccc12	-	-	-	-	-	0.056µM
C[C@@H]1CN(Cc2cn(C)nc2-c2cccc(Cl)c2)C[C@H](C)O1	-	-	-	-	-	-
Cc1cc2sc3ccc(C#CC4(O)CCCCC4)cc3c(=O)c2cc1C	-	-	.	.	.	10µM
O/C(=C\c1nc2ccccc2[nH]1)c1cccs1	-	-	.	-	?	-
O=C1CC(N2CCN(c3ccc(Cl)c(Cl)c3)CC2)C(=O)N1 (stereo not given)	-120%	-	-	-	-	-
Cc1ccc(C2C(C#N)=C(N)OC3=C2C(=O)CC(C)(C)C3)s1 (stereo not given)	-	-	-	-	-	-
CCn1c(SCc2ccc(C)cc2)nnc1C1CCN(S(=O)(=O)c2ccc(OC)cc2)CC1	-130%	-	-	-	-	-
C=CCn1cc(/C=C/c2cc[n+](C)cc2)c2ccccc21	-	-	.	-	?	10µM
O=C(N/N=C/c1ccc[nH]1)c1ccc(COc2cccc3cccnc23)cc1	-	-	-	-	-	-
O=C(/C=C/c1c(C(=O)O)[nH]c2cc(Cl)cc(Cl)c12)Nc1ccccc1	.	.	-	.	.	.
COc1ccc(C2C(C(=O)N3CCN(c4ccccc4F)CC3)c3ccccc3C(=O)N2C)cc1 (stereo not given)	-129%	-	-	-	-	-
